This is part of a sample that, as a whole, favours compounds with a hit. Of some 83,000 tested, about 20% had one in any assay.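 96-well plates, one dose, 48 hours. Percent growth reported; active if below 10.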 Active and inactive are the calls of the source.

The test has as its system MDA-MB-468 breast. Description: NCI-60 one-dose screen, 48 h (100 = growth as untreated, 0 = no growth, -100 = all killed). As to conditions: 10 µM unless noted.
For the molecule `COc1cc(CSc2nc3ccc(Cl)cc3c(=O)n2Cc2ccccc2)cc(OC)c1OC`, the growth was -13.1% (active).

`COC(c1ccc2ccccc2c1)C(C)C(F)F` (stereo unspecified): the growth is 99.7% (inactive).

As for `CN1CCN(c2ccc(-c3cc4c(Nc5ccc(F)c(Cl)c5)ncnn4c3)cc2)CC1`, the growth is 7.99% (active).

As for `Cc1ccc(C)c(CN(C)C)c1O`, the growth is 97.7% (inactive). Under `CCCCCCCCCCCCCCCC[N+]1(C)CCOCC1` stands -50.9% (active); under `O=S(=O)(NCc1ccccc1)c1ncnc2nc[nH]c12`, 108% (inactive).

Take `COc1ccc(C2C(C#N)=C(N)Oc3c2sc2c(F)cccc32)cc1` (stereo unspecified): the growth was 40.6% (inactive).

Regarding `Cc1nc2sc(C(=O)Nc3cccc4ccccc34)c(N)c2cc1C(C)O` (stereo unspecified), the growth was 25.3% (inactive).

Regarding `Nc1n[nH]c2cccc(C#Cc3cccc(NC(=O)c4cccc(C(F)(F)F)c4)c3)c12`, the growth was 79.3% (inactive). Under `O=C(O)c1ccc(-n2cc(CNc3cccc(Cl)c3)c(-c3ccc(F)cc3)n2)cc1` stands 109% (inactive); under `O=S(=O)(Oc1ccc(Br)cc1)c1ccc(Cl)cc1`, 105% (inactive); under `COC(=O)C1(C)COP(=O)(NC23CC4CC(CC(C4)C2)C3)OC1` (stereo unspecified), 110% (inactive).

Turning to `C/C=C/C1=CN2C(=O)c3cc(OC4OC(C)C(NC)C(C)(O)C4O)c(C)cc3N=C[C@@H]2C1` (stereo partly specified), the growth is -52.9% (active). Under `O=C(NC1CC(F)C1)c1cc2cccnc2n1-c1ccc(Cl)c(Cl)c1` (stereo unspecified) stands 101% (inactive); under `O=C(Nc1ccc([N+](=O)[O-])cc1)C(=O)Nc1ccc([N+](=O)[O-])cc1`, 105% (inactive); under `Cc1ccc(CN2CCC(C(=O)Nc3ccc(-c4cc5ccccc5[nH]4)cc3)CC2)o1`, 5.26% (active).

The values are drawn from PubChem BioAssay (NCI).
